Data: PMC8159961, “Exploring protein hotspots by optimized fragment pharmacophores” (Nature Communications, 2021)
Values without a mark were called inactive. No rule for the calls is given here.

The molecules below were run against histone methyltransferase SET domain containing 2 (SETD2) (Homo sapiens, UniProt Q9BYW2) (assay: primary screen, binary call; higher = more effect of the substance).
Experimental: The Chemiluminescence assay evaluates SETD2 specific tri -methylation activity towards histone H3K36. The kit consist s of recombinant SETD2, S-adenosylmethionine and a specific H3K36me3 antibody and was performed according to the manufacturer’s protocol (Catalo g- No. 52060, https://bpsbioscience.com/setd2 -chemiluminescent-assay-kit-52060). Values were blank corrected and normalized . Enzymatic activities were calculated relative to the positive control of the kit (full enzymatic activity) and to the known SET doma in inhibitor Sinefungin28 used as negative control (complete enzymatic activity inhibition). Compounds used were diluted in DMSO.

histone methyltransferase SET domain containing 2 (SETD2), sequence (Q9BYW2 whole entry, looked up, the tested form may be a part): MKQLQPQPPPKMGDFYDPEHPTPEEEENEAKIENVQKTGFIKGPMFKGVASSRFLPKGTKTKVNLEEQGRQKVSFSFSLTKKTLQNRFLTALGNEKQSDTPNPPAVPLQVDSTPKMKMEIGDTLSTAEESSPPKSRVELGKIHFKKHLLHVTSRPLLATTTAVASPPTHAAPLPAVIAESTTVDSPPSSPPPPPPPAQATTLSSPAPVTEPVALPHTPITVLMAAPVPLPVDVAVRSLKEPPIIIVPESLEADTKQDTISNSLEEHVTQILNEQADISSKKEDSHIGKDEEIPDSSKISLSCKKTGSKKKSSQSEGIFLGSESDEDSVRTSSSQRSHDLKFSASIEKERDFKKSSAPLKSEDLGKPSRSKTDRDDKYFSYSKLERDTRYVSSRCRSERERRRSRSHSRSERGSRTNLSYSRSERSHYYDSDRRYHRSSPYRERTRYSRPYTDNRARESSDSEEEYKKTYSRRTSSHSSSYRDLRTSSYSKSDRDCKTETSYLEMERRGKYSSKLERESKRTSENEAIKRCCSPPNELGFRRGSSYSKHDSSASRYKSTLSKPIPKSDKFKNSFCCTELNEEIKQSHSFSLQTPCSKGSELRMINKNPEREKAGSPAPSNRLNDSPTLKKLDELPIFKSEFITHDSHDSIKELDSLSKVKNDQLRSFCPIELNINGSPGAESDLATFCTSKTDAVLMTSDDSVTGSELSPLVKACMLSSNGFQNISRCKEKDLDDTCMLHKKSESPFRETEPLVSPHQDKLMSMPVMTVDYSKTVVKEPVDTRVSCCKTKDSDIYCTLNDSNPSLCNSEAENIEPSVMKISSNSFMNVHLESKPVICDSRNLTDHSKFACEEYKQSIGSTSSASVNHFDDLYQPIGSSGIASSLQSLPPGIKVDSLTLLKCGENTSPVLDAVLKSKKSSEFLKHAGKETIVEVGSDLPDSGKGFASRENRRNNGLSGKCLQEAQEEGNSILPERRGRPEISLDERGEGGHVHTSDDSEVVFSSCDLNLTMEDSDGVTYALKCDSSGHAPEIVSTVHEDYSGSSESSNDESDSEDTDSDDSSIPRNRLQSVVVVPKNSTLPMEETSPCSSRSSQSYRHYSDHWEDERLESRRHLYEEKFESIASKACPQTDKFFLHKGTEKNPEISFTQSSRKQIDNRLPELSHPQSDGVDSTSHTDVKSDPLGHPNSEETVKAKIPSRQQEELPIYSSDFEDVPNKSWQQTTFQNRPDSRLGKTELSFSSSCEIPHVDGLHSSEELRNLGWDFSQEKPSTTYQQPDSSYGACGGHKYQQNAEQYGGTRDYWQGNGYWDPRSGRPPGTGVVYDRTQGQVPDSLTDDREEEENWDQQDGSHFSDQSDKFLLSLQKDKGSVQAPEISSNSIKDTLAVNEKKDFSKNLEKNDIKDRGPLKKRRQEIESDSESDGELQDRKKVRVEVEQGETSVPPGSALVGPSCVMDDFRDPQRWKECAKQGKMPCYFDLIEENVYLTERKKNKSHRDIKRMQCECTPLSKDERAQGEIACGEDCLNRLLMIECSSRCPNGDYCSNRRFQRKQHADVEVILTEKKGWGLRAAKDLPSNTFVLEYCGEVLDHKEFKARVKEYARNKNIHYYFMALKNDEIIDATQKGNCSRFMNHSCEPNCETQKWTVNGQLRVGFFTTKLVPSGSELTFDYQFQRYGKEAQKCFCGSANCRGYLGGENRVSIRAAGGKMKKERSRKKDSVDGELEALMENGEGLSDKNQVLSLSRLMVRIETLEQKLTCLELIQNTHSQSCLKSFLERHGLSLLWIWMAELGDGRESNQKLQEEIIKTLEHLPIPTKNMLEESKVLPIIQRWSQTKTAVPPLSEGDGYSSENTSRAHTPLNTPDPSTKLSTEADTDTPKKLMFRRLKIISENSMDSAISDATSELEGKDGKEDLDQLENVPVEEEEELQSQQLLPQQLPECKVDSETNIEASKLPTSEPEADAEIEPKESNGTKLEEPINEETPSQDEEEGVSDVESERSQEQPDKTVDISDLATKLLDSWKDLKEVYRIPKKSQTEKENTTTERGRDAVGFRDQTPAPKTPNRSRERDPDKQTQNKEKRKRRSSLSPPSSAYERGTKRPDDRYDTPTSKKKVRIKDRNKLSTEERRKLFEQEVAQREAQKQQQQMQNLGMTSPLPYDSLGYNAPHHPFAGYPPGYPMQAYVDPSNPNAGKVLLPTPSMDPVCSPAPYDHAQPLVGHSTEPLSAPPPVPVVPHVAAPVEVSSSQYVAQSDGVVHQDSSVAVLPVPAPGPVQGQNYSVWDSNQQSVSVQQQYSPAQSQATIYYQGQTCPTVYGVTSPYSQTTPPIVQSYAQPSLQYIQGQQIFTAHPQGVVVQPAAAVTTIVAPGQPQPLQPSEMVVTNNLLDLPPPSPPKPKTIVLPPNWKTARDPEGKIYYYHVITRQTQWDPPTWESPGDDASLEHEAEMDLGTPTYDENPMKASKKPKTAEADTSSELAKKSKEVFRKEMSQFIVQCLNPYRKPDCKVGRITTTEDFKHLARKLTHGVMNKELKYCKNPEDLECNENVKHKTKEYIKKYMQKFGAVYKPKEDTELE

SMILES | SETD2
COc1ccccc1N1CCNCC1 | 0
O=C(O)c1cnc(-c2ccccc2)s1 | 0
O=c1ccc2c([nH]1)CCCC2 | 0
Oc1cnc(-c2ccccc2)nc1 | 0
CC(=O)c1sc(-c2ccc(O)cc2)nc1C | 0
CS(=O)(=O)Nc1ccc(C(=O)O)cc1 | 1 (active)
O=C1NC2(CCCC2)Nc2ccccc21 | 0
CC1(C)OC(=O)c2cc(Br)c(O)cc2O1 | 0
NC1CCc2ccccc21 (stereo not shown) | 0
c1ccc(Nc2nncs2)cc1 | 0
O=C1CCC(=O)N(c2ccccc2)N1 | 0
C1=C[C@H]2O[C@@H]1c1ccccc12 | 0
O=C(c1ccccc1)N1CCC(CO)CC1 | 0
NCC1(c2ccccc2)CCOCC1 | 0
CC1C(=O)NC(=O)N1c1ccc(Cl)cc1 (stereo not shown) | 0
Cc1nccn1Cc1cccc(C#N)c1 | 0
c1ccc2sc(N3CCNCC3)nc2c1 | 0
CN1CC(=O)NC1=O | 0
O=C(c1ccncc1)N1CCNCC1 | 0
O=C1CCN(c2ccncc2)CC1 | 0

SMILES | SETD2
CC(=O)c1ccc2c(c1)CCCN2 | 0
NC(c1ccccc1)c1ccccc1 | 0
O=C(CN1CCCC1)c1ccccc1Cl | 0
FC1(F)CNCC(F)(F)O1 | 0
N#CCCN1CCc2ccccc21 | 0
O=c1[nH]c2c(s1)CCC2 | 0
O=C(O)CC1CCC(=O)N1 (stereo not shown) | 0
CN(C)c1cc(CN)ccn1 | 0
COc1cccc(NC2=NCCCCC2)c1 | 0
N[C@H]1c2ccccc2C[C@H]1CO | 0
O=C(O)C1CCN(c2ncccn2)CC1 | 0
Cn1nc(C(F)(F)F)cc1O | 0
c1ccc(-c2ccncc2)cc1 | 0
Cc1cc(N)no1 | 0
Cc1cc(C)c2c(=O)[nH]n(C)c2n1 | 0
O=C(NC1CC1)c1ccccc1O | 0
O=C1CC(CSc2ccc(Cl)cc2)=NN1 | 0
CC1CCc2sc(C(=O)O)cc2C1 (stereo not shown) | 1 (active)
Cc1nc(-c2ccccc2)cs1 | 0
Cc1cc(-c2ccccc2)n[nH]1 | 0
